# Screening data from PubChem.
# ELG1 repair inh: blocks ELG1-dependent DNA repair in HEK293T cells; HEK293T ELG1-luciferase reporter, luminescence, 16 h; DNA damage induced by 5-fluorouridine; Potency, µM (doses to about 46.1 µM), for inactives: at the highest dose activity change, negative = inhibition, actives largely listed as inhibitors; actives 2.3% (n = 330,000); AID 504467; note: potency is the fitted concentration of half-maximal effect; nearly all actives have a fitted effect of over 55% in size
#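 Overnight (16 hr) co-exposure of 2,000 cells/well to 5-fluorouridine and compound at 37 °C preceded detection. Luciferase was quantified via ONE-Glo luminescence; loss of signal denotes inhibition.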
# HT1080 IDH1KD tx: HT-1080 IDH1 knockdown cell toxicity (counter line) | AID 686971 | actives 2% (n = 360,000) | HT-1080 IDH1 knockdown viability, ATP luminescence, 48 h | Potency, µM (doses to about 46.1 µM), inactives show at the highest dose activity, negative = toxicity, actives largely listed as cytotoxic;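 note: potency is the fitted concentration of half-maximal effect; 0% = DMSO wells and -100% = cell-free medium wells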
#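 % activity derives from luminescence (CellTiter-Glo), normalised to DMSO and no-cell wells. HT-1080-IDH1KD cells, 750/well, had 48 h compound exposure at 37 °C.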
# IL-1B inflam inh: inhibitors of inflammasome signaling (IL-1 beta secretion) | THP-1 LPS/ATP IL-1B secretion, AlphaLISA, 16 h; stronger effect = lower value | activity change, % at 57.5 µM | actives 4.7% (n = 360,000) | AID 743279; in the data active = activity change below about -50%; inconclusive = mostly about -30% to -49%
#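 THP-1 cells pretreated 1 hr with compounds (up to 57.5 uM final), then stimulated with LPS (250 ng/mL final) plus ATP (1.25 mM final); secreted IL-1B measured by AlphaLISA after 16 hr, decreased signal indicating inhibition.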
# DT40 TDP1 CPT: growth inhibition of DT40 Tdp1-/-;hTDP1 cells with camptothecin (screen for TDP1 inhibitors); chicken DT40 Tdp1-/-;hTDP1 cells + 20 nM CPT, ATP luminescence, 48 h; Potency, µM (top dose mostly 46.2 µM), for inactives: at the highest dose activity change, negative = growth inhibition, actives largely listed as inhibitors; actives 12% (n = 420,000); AID 686979; note: potency is the fitted concentration of half-maximal effect; nearly all actives have a fitted effect of over 55% in size
#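 Chicken DT40 Tdp1-/- cells stably complemented with human TDP1 were seeded at 400 cells/well in medium containing 20 nM camptothecin, exposed to pin-transferred compounds, and grown at 37 °C for at least 48 hr. Viability was read as ATP luminescence.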
# DT40 TDP1 no CPT: qHTS for Inhibitors of human tyrosyl-DNA phosphodiesterase 1 (TDP1): qHTS in cells in absence of CPT. actives 15% (n = 420,000). Potency, µM (doses to about 46.2 µM), inactives show at the top dose activity change, negative = growth inhibition, hits mostly inhibitors. DT40 Tdp1-/- hTDP1 cells, no CPT, ATP luminescence, 48 h. AID 686978, 2013; note: potency is the fitted concentration of half-maximal effect; nearly all actives have a fitted effect of over 55% in size
#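 A cellular qHTS used chicken DT40 cells lacking endogenous Tdp1 but carrying stably transfected human TDP1. Compounds were applied without camptothecin, and cell growth kinetics were judged by ATP-dependent luminescence after ≥48 hr.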
# HT1080NT lethal: kills 2HG-producing HT-1080-NT fibrosarcoma cells. HT-1080-NT fibrosarcoma viability, CellTiter-Glo ATP luminescence, 48 h. Potency, µM (series often up to 46.1 µM), without a hit: at the top dose activity, negative = less viability, hits mostly cytotoxic. actives 1.6% (n = 360,000). AID 686970;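 note: NT is the 2HG producing partner of a matched IDH1 knockdown line; potency is the fitted concentration of half-maximal effect; 0% = DMSO-treated cells and -100% = media-only wells without cells; nearly all actives have a fitted effect of over 55% in size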
#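 Luminescent CellTiter-Glo readout after 48 hours of compound exposure at 37 degrees C defined viability of HT-1080-NT cells. Activity was normalized to DMSO wells and cell-free media wells; concentration-response curves were fitted and assigned curve classes.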
# ELG1 FLuc counter: luciferase inhibition in cell-free luciferin readout for ELG1 hits; Potency, µM (titrated, usually from 46.1 µM), for inactives: at the highest dose activity change, negative = inhibition, actives largely listed as inhibitors; shares compounds with ELG1 repair inh; AID 624247; actives 3% (n = 350); cell-free firefly luciferase luminescence counter-screen, ViewLux; note: potency is the fitted concentration of half-maximal effect
# ELG1-Luc inh: inhibits ELG1-dependent DNA repair in HEK293T cells, confirmed. shares compounds with ELG1 repair inh. HEK293T ELG1-luciferase levels, luminescence; cells co-treated with 5-fluorouridine. Potency, µM (doses to about 46.1 µM), without a hit: top-dose activity change, negative = inhibition, hits mostly inhibitors. actives 68% (n = 670). AID 624248; note: potency is the fitted concentration of half-maximal effect; nearly all actives have a fitted effect of over 55% in size
# Target sequence (Q96QE3 whole entry, looked up): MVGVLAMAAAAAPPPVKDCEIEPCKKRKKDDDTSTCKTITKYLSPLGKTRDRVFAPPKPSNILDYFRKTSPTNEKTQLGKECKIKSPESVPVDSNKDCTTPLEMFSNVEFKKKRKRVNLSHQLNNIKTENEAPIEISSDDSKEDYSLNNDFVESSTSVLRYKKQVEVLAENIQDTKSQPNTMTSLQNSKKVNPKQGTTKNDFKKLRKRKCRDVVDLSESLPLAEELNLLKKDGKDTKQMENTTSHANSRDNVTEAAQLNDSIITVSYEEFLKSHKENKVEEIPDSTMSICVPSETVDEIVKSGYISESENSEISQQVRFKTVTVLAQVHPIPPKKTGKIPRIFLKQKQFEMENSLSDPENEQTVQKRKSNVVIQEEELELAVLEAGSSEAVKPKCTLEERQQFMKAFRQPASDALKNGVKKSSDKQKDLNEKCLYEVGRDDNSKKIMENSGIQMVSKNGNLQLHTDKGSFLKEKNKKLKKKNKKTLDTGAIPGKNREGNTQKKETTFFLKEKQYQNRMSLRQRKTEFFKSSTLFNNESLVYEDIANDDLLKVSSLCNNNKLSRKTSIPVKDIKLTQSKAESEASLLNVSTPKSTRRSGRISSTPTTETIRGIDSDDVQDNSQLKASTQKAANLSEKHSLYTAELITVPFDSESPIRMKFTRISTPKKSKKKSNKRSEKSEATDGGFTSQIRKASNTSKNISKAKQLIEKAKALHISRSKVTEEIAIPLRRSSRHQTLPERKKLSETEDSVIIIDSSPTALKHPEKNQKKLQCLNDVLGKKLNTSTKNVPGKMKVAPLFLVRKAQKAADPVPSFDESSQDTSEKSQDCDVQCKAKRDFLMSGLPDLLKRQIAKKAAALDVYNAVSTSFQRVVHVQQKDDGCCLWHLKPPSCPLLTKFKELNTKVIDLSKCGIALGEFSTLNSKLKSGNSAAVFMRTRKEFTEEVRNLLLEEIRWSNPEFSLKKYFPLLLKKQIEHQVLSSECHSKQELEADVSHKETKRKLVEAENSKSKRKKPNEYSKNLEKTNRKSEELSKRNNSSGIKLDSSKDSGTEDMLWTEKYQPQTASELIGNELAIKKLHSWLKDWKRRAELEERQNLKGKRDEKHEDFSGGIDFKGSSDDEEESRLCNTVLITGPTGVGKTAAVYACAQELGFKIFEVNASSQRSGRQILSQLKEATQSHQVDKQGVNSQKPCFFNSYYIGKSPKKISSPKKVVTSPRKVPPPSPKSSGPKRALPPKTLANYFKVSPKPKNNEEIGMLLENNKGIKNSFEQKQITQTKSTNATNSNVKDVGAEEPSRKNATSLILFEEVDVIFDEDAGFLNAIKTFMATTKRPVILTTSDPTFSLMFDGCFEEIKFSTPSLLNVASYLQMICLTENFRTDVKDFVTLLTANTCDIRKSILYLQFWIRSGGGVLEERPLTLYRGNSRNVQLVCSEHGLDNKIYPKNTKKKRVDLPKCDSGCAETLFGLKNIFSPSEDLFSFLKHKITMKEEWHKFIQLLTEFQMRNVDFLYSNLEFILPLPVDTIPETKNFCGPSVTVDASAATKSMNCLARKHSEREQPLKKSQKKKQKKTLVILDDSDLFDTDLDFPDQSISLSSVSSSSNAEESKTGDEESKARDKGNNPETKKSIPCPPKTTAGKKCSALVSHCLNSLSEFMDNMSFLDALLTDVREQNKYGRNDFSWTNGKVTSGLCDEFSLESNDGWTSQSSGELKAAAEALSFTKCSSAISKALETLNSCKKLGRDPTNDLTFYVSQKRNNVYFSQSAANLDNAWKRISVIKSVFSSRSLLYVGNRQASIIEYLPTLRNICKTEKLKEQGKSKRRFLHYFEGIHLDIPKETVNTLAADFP
# ELG1-Luc MMS: confirmation of human ELG1 repair inhibitors, MMS stimulated; shares compounds with ELG1 repair inh; actives 53% (n = 670); Potency, µM (titrated, usually from 46.1 µM), for the others: top-dose activity change, negative = inhibition, usual class: inhibitors; HEK293T luciferase-tagged ELG1 level, MMS stimulated; AID 624249; note: potency is the fitted concentration of half-maximal effect; nearly all actives have a fitted effect of over 60% in size
# ELG1 5FU viab: confirmation of ELG1 repair inhibitors: viability with 5FU; shares compounds with ELG1 repair inh; cell viability with 5-FU, ELG1-dependent repair; Potency, µM (highest dose often 46.1 µM), inactives show at the highest dose activity change, negative = viability loss, most hits filed as cytotoxic; 670 tested, under 10 active; AID 624250;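 note: ELG1-luc HEK293T cells cotreated with 5-fluorouridine at 10 µM final; potency is the fitted concentration of half-maximal effect; viability measured 16 h after compound addition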
# ELG1 MMS viab: confirmation of ELG1 repair inhibitors: viability with MMS; shares compounds with ELG1 repair inh; Cell viability with MMS, ELG1-dependent DNA repair; Potency, µM (top dose mostly 46.1 µM), inactives show top-dose activity change, negative = viability loss, most hits filed as cytotoxic; actives 33% (n = 670);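 note: ELG1-luc HEK293T cells co-treated with 10 µM MMS; potency is the fitted concentration of half-maximal effect; viability read 16 h after compound addition; nearly all actives have a fitted effect of over 60% in size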
# Cell viab unstim: unstimulated viability counter-screen for ELG1 repair hits; shares compounds with ELG1 repair inh; cell viability counter-screen, unstimulated, luminescence; Potency, µM (titrated, usually from 45.9 µM), for the others: at the top dose activity change, negative = loss of viability, usual class: cytotoxic; actives 8% (n = 900);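 note: potency is the fitted concentration of half-maximal effect; compound exposure lasted 16 hours before reading; nearly all actives have a fitted effect of over 55% in size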
# FLuc biochem: counter-screen for ELG1 repair inhibitors: firefly luciferase inhibition; actives 10% (n = 350); AID 624253; shares compounds with ELG1 repair inh; purified firefly luciferase, luminescence counter-screen; Potency, µM (top dose mostly 57.5 µM), without a hit: at the top dose activity, negative = inhibition, hits mostly inhibitors; note: potency is the fitted concentration of half-maximal effect
# * hit, by the source's call; ? = inconclusive; . = no result given. The list is not random: actives were taken first. Their share in the collection is about 19%. Unless noted, calls come from the whole dose curve; as a rule, active = well fitted curve in the direction sought with a large enough effect; inconclusive = small, poorly fitted or top-dose-only effect, or another doubt; inactive = no such curve, though single readings can be large; an effect the other way counts as inactive or inconclusive. Unless noted, % is set by controls: 0 for no effect and ±100 for the full control effect.
SMILES,ELG1 repair inh,HT1080 IDH1KD tx,IL-1B inflam inh,DT40 TDP1 CPT,DT40 TDP1 no CPT,HT1080NT lethal,ELG1-Luc inh,ELG1-Luc MMS,ELG1 5FU viab,ELG1 MMS viab,Cell viab unstim,others
COc1ccc(CCNC(=O)CN2c3cccc4cccc(c34)S2(=O)=O)cc1OC,2.6µM*,-4%,-3,0%,?,-3%,?,20%,?,-1%,?,
CC(=O)N1c2ccc(S(=O)(=O)N3CCCC(C(=O)N4CCCCC4)C3)cc2CC1C (stereo not given),-11%,-5%,18,?,?,6%,.,.,.,.,.,
O=C(CSc1nc2ccccc2o1)Nc1ccccc1N1CCCCCC1,3%,-6%,-1,?,?,-4%,.,.,.,.,-20%,ELG1 FLuc counter=4%;FLuc biochem=-8%
CCOc1cc(/C=N\Nc2nc(Nc3ccccc3)nc(N3CCOCC3)n2)ccc1OC(=O)c1ccco1,2.3µM*,-5%,-23,18µM*,8.2µM*,-6%,1.6µM*,?,?,?,?,
Cc1nc(CCNC(=O)c2cccs2)cs1,28%,4%,-16,0%,-1%,14%,.,.,.,.,.,
Cc1ccnc2c1ccc1ccccc12,21%,1%,-26,-4%,9%,1%,.,.,.,.,.,
CN(C)c1ccc(/C=C/c2ccc3ccccc3[n+]2[O-])cc1,.,.,.,20µM*,13µM*,.,.,.,.,.,13µM*,ELG1 FLuc counter=-63%;FLuc biochem=0.092µM*
Cc1c(C=Nc2ccc(S(=O)(=O)CCO)cc2)c(O)[nH]c(=O)c1C#N,.,1%,15,5%,-14%,11%,.,.,.,.,.,
CC(C)CC1CC(C)(c2csc(NNC(=O)c3ccccc3)n2)OC1=O (stereo not given),?,-2%,3,?,?,-1%,.,.,.,.,.,
Nc1cc(=O)[nH]c(SCc2ccc(Cl)cc2Cl)n1,4.1µM*,-6%,67,8.2µM*,7.3µM*,-12%,-12%,2.8µM*,6%,4µM*,-7%,
CSCCC(NC(=O)C1CCC(C)CC1)C(=O)NCCN1CCC(C)CC1 (stereo not given),2%,3%,-25,-2%,-18%,?,.,.,.,.,.,
CC(=O)c1ccc(Cc2ccc(C(C)=O)s2)s1,.,-8%,0,-25%,?,-3%,.,.,.,.,.,
COc1cc(/C=C(\C#N)C(=O)Nc2cccc(C(=O)O)c2)ccc1OCc1ccc(Cl)cc1,?,1%,-9,0%,?,-8%,.,.,.,.,11%,ELG1 FLuc counter=51%;FLuc biochem=16µM*
Cc1cccc(NC(=O)CSc2nc3ccccc3o2)c1,?,15%,15,-3%,-2%,27%,.,.,.,.,16%,ELG1 FLuc counter=67%;FLuc biochem=-6%
Cc1ccc(NC(=S)N(Cc2cccs2)Cc2cc3cccc(C)c3[nH]c2=O)cc1,?,-14%,-13,21µM*,12µM*,-4%,4.4µM*,?,?,-4%,-12%,
O=C(CSc1ccc2nnc(-c3cccc(F)c3)n2n1)N1CCCc2ccccc21,12µM*,2%,6,?,18µM*,-7%,14µM*,?,10%,6%,-5%,ELG1 FLuc counter=-5%;FLuc biochem=-1%
COc1ccc(C(=O)NCc2nnc(SCC(=O)c3ccc(F)cc3)n2C)cc1OC,1%,2%,2,-16%,-24%,-4%,.,.,.,.,.,
O=C(Oc1ccc(N(Cc2cccs2)C2=NS(=O)(=O)c3ccccc32)cc1)c1ccco1,?,-8%,24,?,?,-12%,.,.,.,.,.,
COc1ccc(/C=N/n2c(N)c(S(=O)(=O)c3cccs3)c3nc4ccccc4nc32)cc1OC,2.6µM*,-8%,?,?,-20%,-8%,3.1µM*,16%,?,-1%,-5%,
COc1cc(C(=O)Nc2ccccc2C(=O)Nc2ccccn2)cc(OC)c1OC,2µM*,-1%,30,4.6µM*,3.3µM*,2%,3.5µM*,13µM*,?,?,?,
Cn1cccc1C(=O)OCC(=O)Nc1sccc1C#N,?,13%,7,-21%,-9%,8%,.,.,.,.,0%,
C=C[C@@H]1c2cccc(C)c2N(S(=O)(=O)c2ccc(C)cc2)[C@H](c2ccc(OC(C)=O)cc2)C1(C#N)C#N,-5%,-27%,8,?,?,?,.,.,.,.,.,
CCOC(=O)N1CCN(C(=O)CSc2nnc3[nH]c(=O)c(C)c(C)n23)CC1,12%,3%,2,0%,-3%,10%,.,.,.,.,.,
